Lassa entry inh: qHTS for Inhibitors of binding or entry into cells for Lassa Virus; Lassa virus pseudotype entry inhibition, cell reporter; Potency, µM (doses to about 37.9 µM), for the others: at the highest dose activity change, negative = inhibition, usual class: inhibitors; actives 1.2% (n = 300,000); AID 540256, 2011; calls by dose curve; tested in HEK293 cells; note: potency is the fitted concentration of half-maximal effect; nearly all actives have a fitted effect of over 50% in size
Marburg entry inh: qHTS for inhibitors of binding or entry into cells for Marburg Virus | Marburg virus pseudotyped entry inhibition, cell reporter | Potency, µM (series often up to 37.8 µM), for the others: at the highest dose activity change, negative = inhibition, usual class: inhibitors | actives 1.8% (n = 300,000) | AID 540276, 2011; calls by dose curve; tested in HEK293 cells; note: potency is the fitted concentration of half-maximal effect
FMDV antiviral: High Throughput Screening for Foot and Mouth Disease Virus Antivirals; actives 1.2% (n = 410,000); Potency, µM (series often up to 57.9 µM), inactives show top-dose activity change, negative = inhibition, most hits filed as inhibitors; AID 1159524, 2015; FMDV antiviral cell-based qHTS; calls by dose curve; tested in HEK293T cells; note: read-out not given here; potency is the fitted concentration of half-maximal effect; nearly all actives have a fitted effect of over 45% in size
HCMV antiviral: qHTS Assay for inhibitors of the human cytomegalovirus (HCMV) | activity change, negative = inhibition, % at 57.5 µM | AID 1259415, 2018 | actives 4.5% (n = 410,000) | HFF cells, HCMV-luciferase reporter, 72 h; active compounds read low; in the data active = activity change below about -60%; inconclusive = no clear call, values can overlap the other calls; inactive = above about -39%
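Steps: HFFs plated, 16 h 37C; compounds added; HCMV-luciferase added to MOI 1 PFU/cell; 72 h 37C; OneGlo reagent, 5 min room temperature; luminescence read, normalized to controls.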
The depositor's hits bear a star; ! = not confirmed by another sample; [ ] = another dose, or the depositor's remark. A selection: hits, their analogues and other compounds. The true share with any hit is near 6.2%. % is set by controls: 0 for no effect and ±100 for the full control effect.

What do the screens show for `COc1ccc2c(c1)c(C(=O)N/N=C/c1cccc(Br)c1)c(C)n2C`?
Lassa entry inh: -21%; Marburg entry inh: -10%; FMDV antiviral: -21%; HCMV antiviral: inconclusive

How did Nc1c(-c2cccs2)nc2ccccn12 do in these assays?
FMDV antiviral: 26%; HCMV antiviral: 18

What do the screens show for `O=C(CCN1C(=O)C2CC=CCC2C1=O)Nc1cccc(S(=O)(=O)N2CCCCC2)c1` (stereo not drawn)?
FMDV antiviral: -17%; HCMV antiviral: -23

Results for COC(=O)[C@]12CCCCC=C1N(Cc1ccc(Cl)cc1Cl)C(=O)[C@H](CC(=O)NCc1ccccc1)C2 ?
FMDV antiviral: -9%; HCMV antiviral: 6

How did CCOc1ccc(-c2cc(C(=O)O)c3ccccc3n2)cc1 do in these assays?
Lassa entry inh: 12µM*; Marburg entry inh: 21µM*; FMDV antiviral: inconclusive; HCMV antiviral: 69

How did Cc1occc1C(=O)N/N=C/c1ccc(-c2ccccc2)cc1 do in these assays?
Lassa entry inh: 7.9µM*; Marburg entry inh: inconclusive; FMDV antiviral: -2%; HCMV antiviral: 61

Results for O=C(O)CSCC(=O)N1CCN(c2ccnc3cc(Cl)ccc23)CC1 ?
FMDV antiviral: -20%

Results for CC1(C)CCC=[N+]1[O-] ?
Lassa entry inh: 2%; Marburg entry inh: 25%

How did COc1cccc(-c2nc3cc4c(cc3cc2CN(C(=O)c2csc(C)n2)C2CC2)CCC4)c1OC do in these assays?
FMDV antiviral: 14µM*

What do the screens show for `COc1ccc(NC(=O)CSc2nnc(-c3ccco3)n2N)cc1Cl`?
FMDV antiviral: -10%; HCMV antiviral: -16

What do the screens show for `Cc1cc(N2CCCCC2)nc2ccc(NC(=O)c3cccc(Cl)c3)cc12`?
Lassa entry inh: 4%[46.1 µM]; FMDV antiviral: -4%; HCMV antiviral: -62*

How did Cc1ccc(C2C3=C(CC(C)(C)CC3=O)OC3=C2C(=O)CC(C)(C)C3)cc1 do in these assays?
Lassa entry inh: inconclusive; Marburg entry inh: -7%[46.1 µM]; FMDV antiviral: 2%; HCMV antiviral: -20

What do the screens show for `CCN1CCN(C2=C(NS(=O)(=O)c3ccc(Br)cc3)C(=O)c3ccccc3C2=O)CC1`?
FMDV antiviral: -1%; HCMV antiviral: -112*

Results for COc1cccc(Nc2nnc(SCC(=O)Nc3sccc3C(N)=O)s2)c1 ?
FMDV antiviral: 16µM*; HCMV antiviral: inconclusive

How did CC1(C)Oc2ccc(C(=O)NC3CC3)cc2N(CC(=O)N2CCOCC2)C1=O do in these assays?
Lassa entry inh: 4%; Marburg entry inh: -2%; FMDV antiviral: 6%; HCMV antiviral: 25

Results for O=C(NN1CCOCC1)c1cc(-c2ccc(Br)cc2)nc2ccccc12 ?
Lassa entry inh: 0%; Marburg entry inh: 12%; FMDV antiviral: 0%; HCMV antiviral: -60*

How did CCOC(=O)CSc1cccc2cccnc12 do in these assays?
Lassa entry inh: 8%; Marburg entry inh: inconclusive; FMDV antiviral: inconclusive; HCMV antiviral: -87*

What do the screens show for `CCn1c(SCC(=O)OC)nnc1-c1ccncc1`?
Lassa entry inh: 29%; Marburg entry inh: inconclusive; FMDV antiviral: 9%; HCMV antiviral: 46

Results for Cc1ccc(Cn2c(=N)n(CC(=O)c3ccccc3)c3ccccc32)cc1 ?
FMDV antiviral: -39%; HCMV antiviral: -83*

Results for COc1ccc(-c2noc(CNS(=O)(=O)c3ccc(Br)cc3)n2)cc1OC ?
Lassa entry inh: 22%[46.1 µM]; Marburg entry inh: -19%[46.1 µM]; FMDV antiviral: -7%; HCMV antiviral: -10

How did COc1cc2c(cc1OC)C(C)N(C(=S)NC(=O)c1ccccc1)CC2 (stereo not drawn) do in these assays?
Lassa entry inh: -15%; Marburg entry inh: -3%[46.1 µM]; FMDV antiviral: inconclusive; HCMV antiviral: -61*

What do the screens show for `CN(C)c1ccc(NC2=C(Cl)C(=O)c3ccccc3C2=O)cc1`?
Lassa entry inh: inconclusive; Marburg entry inh: inconclusive; FMDV antiviral: inconclusive; HCMV antiviral: -97*

Results for O=c1[nH]c(=S)[nH]c(O)c1N=Nc1ccc2c(c1)OCCO2 ?
Lassa entry inh: inconclusive; Marburg entry inh: 11µM*; FMDV antiviral: -57%; HCMV antiviral: inconclusive

What do the screens show for `COc1ccc(OC)c(CN2CCCC(C(=O)c3ccccc3SC)C2)c1` (stereo not drawn)?
Lassa entry inh: inconclusive; Marburg entry inh: 2.5µM*; FMDV antiviral: inconclusive; HCMV antiviral: -63*

How did CC(C)C(=O)N1CCN(c2nc(-c3ccc(Cl)cc3)cs2)CC1 do in these assays?
FMDV antiviral: -13%; HCMV antiviral: -70*

How did O=S(=O)(NCc1ccccc1)c1ccccc1NCCc1ccccc1 do in these assays?
Lassa entry inh: inconclusive; FMDV antiviral: 97%; HCMV antiviral: 7

What do the screens show for `Cc1cc(C(=O)CSc2nnnn2C)c(C)n1CCc1ccc(Cl)cc1`?
Lassa entry inh: -14%; Marburg entry inh: -3%[46.1 µM]; FMDV antiviral: -20%; HCMV antiviral: 38

How did Cc1ccc(NC(=O)CN2C(=O)c3ccccc3C2=O)c(C)c1 do in these assays?
Lassa entry inh: 12%[46.1 µM]; Marburg entry inh: -13%[46.1 µM]; FMDV antiviral: -4%; HCMV antiviral: 14

Results for CC1CC(C)CN(C(=O)CSC2=Nc3ccccc3C3=NC(Cc4c[nH]c5ccccc45)C(=O)N23)C1 (stereo not drawn) ?
Lassa entry inh: 2.6µM*; Marburg entry inh: inconclusive; FMDV antiviral: -1%

How did CNC(=O)COc1ccccc1C(=O)Nc1ccc2c(c1)oc1ccccc12 do in these assays?
Lassa entry inh: inconclusive; Marburg entry inh: 21µM*; FMDV antiviral: 14%; HCMV antiviral: -69*

What do the screens show for `COC(=O)C[C@H]1C[C@@H]2c3cc(NS(=O)(=O)c4cccc(OC)c4)ccc3O[C@@H]2[C@@H](CO)O1`?
FMDV antiviral: 2%; HCMV antiviral: -22

What do the screens show for `Cc1ccc(N2C(=O)c3cccc([N+](=O)[O-])c3C2=O)cc1C`?
Lassa entry inh: 2%; Marburg entry inh: -5%[46.1 µM]; FMDV antiviral: -7%; HCMV antiviral: -34

What do the screens show for `CN1/C(=C\C(=S)NC(=O)c2ccc([N+](=O)[O-])cc2)C(C)(C)c2ccccc21`?
FMDV antiviral: 5%; HCMV antiviral: -36

Screening results: PubChem, National Center for Advancing Translational Sciences (NCATS)
